An excerpt weighted towards active compounds, which were near 8.2% of everything screened.
KB-V1 MDR tox = kills drug-selected multidrug resistant KB-V1 cells; KB-V1 MDR cells viability, CellTiter-Glo, 72 h; Potency, µM (highest dose often 46.1 µM), usual class: cytotoxic; 400,000 tested, 3.4% active; further: on the % scale 0 is the no-effect control and ±100 the full control effect; nearly all actives have a fitted effect of over 60% in size
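KB-V1 MDR subline cells in DMEM (phenol-red free, 10% FBS) exposed to compounds in qHTS concentration series for 72 h at 37 degrees C. Viability read by CellTiter-Glo luminescence; concentration-effect curves fitted after normalization and correction.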
MCF10A rerep = induces DNA re-replication in MCF 10a normal breast cells. MCF 10A DNA re-replication, Hoechst nuclear intensity, 48 h. Potency, µM (titrated, usually from 46.1 µM), inactives show top-dose activity, positive = re-replication, most hits filed as activators. AID 624296. 350,000 tested, 2.9% active; further: % of control where 0% means no effect; nearly all actives have a fitted effect of over 50% in size
ELG1 repair inh = ELG1-dependent DNA repair inhibition; HEK293T ELG1-luciferase reporter, luminescence, 16 h; DNA damage induced by 5-fluorouridine; Potency, µM (titrated, usually from 46.1 µM), for the others: at the highest dose activity change, negative = inhibition, usual class: inhibitors; 330,000 tested, 2.3% active; AID 504467; further: on the % scale 0 is the no-effect control and ±100 the full control effect; nearly all actives have a fitted effect of over 55% in size
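DMSO vehicle served as the neutral condition. Each well held 2,000 cells given 5-fluorouridine plus compound; after 16 hr at 37 °C/5% CO2, ONE-Glo was added and luciferase measured 30 min later.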
SW480 rereplic = inducers of DNA re-replication in SW480 colon cancer cells. SW480 DNA re-replication, Hoechst DNA content imaging, 48 h. Potency, µM (top dose mostly 46.1 µM), without a hit: top-dose re-replication activation, most hits filed as activators. 340,000 tested, 1.8% active. AID 624297; further: % of control where 0% means no effect; nearly all actives have a fitted effect of over 55% in size
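DNA re-replication was detected as more nuclei of elevated Hoechst intensity after 48 hr exposure to compound (23 nL pinned per well of 250 cells).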
KB-3-1 tox = kills parental KB-3-1 adenocarcinoma cells | KB-3-1 viability, CellTiter-Glo ATP luminescence, 72 h | Potency, µM (titrated, usually from 46.1 µM), usual class: cytotoxic | 400,000 tested, 1.4% active | AID 1347075; further: on the % scale 0 is the no-effect control and ±100 the full control effect; nearly all actives have a fitted effect of over 60% in size
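Using CellTiter-Glo luminescence, growth of non-resistant KB-3-1 adenocarcinoma cells is assessed 72 h after pin-tool compound addition at 37 °C. Normalized responses across the concentration series yield fitted curves.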
* marks the source's active call; other numbers are inactive results. The call rests on the fitted dose curve; in most records, active means well fitted curve in the direction sought with a large enough effect; inconclusive means small, poorly fitted or top-dose-only effect, or another doubt; inactive means no such curve, though single readings can be large; an effect the other way counts as inactive or inconclusive. Potency means the concentration at half of the fitted maximal effect.

`COc1ccc(CNC(=O)c2cc(S(=O)(=O)N3CCCCC3)ccc2N2CCOCC2)cc1OC` gave KB-V1 MDR tox 23.1µM*, MCF10A rerep 10.8%, SW480 rereplic 10.8% and KB-3-1 tox inactive.
Screening COc1cc(NC(=O)NC2Cc3ccccc3C2)cc(OC)c1 returned KB-V1 MDR tox inactive, MCF10A rerep -0.7%, ELG1 repair inh inconclusive, SW480 rereplic -21.1% and KB-3-1 tox inactive.
Screening CCC(C)c1ccccc1N1CC(C(=O)Nc2cc(S(=O)(=O)N3CCOCC3)ccc2OC)CC1=O (stereo unspecified) returned KB-V1 MDR tox inactive, MCF10A rerep 9.3%, SW480 rereplic 16.4µM* and KB-3-1 tox inactive.
For CCOC(=O)c1c(C)[nH]c(C(=O)N(C)CC(=O)Nc2ccc(OCC)c(OCC)c2)c1C the results were KB-V1 MDR tox inactive and KB-3-1 tox inactive.
`CCCCC(=O)Nc1cccc(NC(=O)c2ccc3c(c2)OCO3)c1` gave KB-V1 MDR tox 13µM*, MCF10A rerep 0.6%, ELG1 repair inh inconclusive, SW480 rereplic -3.9% and KB-3-1 tox inactive.
`CC(C)(C)SCCNC(=O)c1ccccc1` gave KB-V1 MDR tox inactive, MCF10A rerep -2.7%, ELG1 repair inh inconclusive, SW480 rereplic -0.2% and KB-3-1 tox inactive.
Screening O=C(Nc1ccccc1)Nc1ccc2c(c1)CCC2 returned KB-V1 MDR tox inactive, MCF10A rerep 12.5%, ELG1 repair inh inconclusive, SW480 rereplic inconclusive and KB-3-1 tox inactive.
CCc1ccc2nc(SCC(=O)N(CC)CC)c(C#N)cc2c1 was read as KB-V1 MDR tox 13µM*, MCF10A rerep inconclusive, ELG1 repair inh -25.3%, SW480 rereplic 1.4% and KB-3-1 tox inactive.
O=C1NC(Cc2ccccc2)c2nc3ccc(F)cc3c(=O)n2-c2cc3ccccc3cc21 (stereo unspecified) was read as KB-V1 MDR tox 20.6µM* and KB-3-1 tox inconclusive.
`Cc1ccc2cc(C(c3nnnn3CC3CCCO3)N3CCCC4(CCCCC4)C3)c(=O)[nH]c2c1` (stereo unspecified) gave KB-V1 MDR tox 14.6µM*, MCF10A rerep -6.6%, SW480 rereplic -2.1% and KB-3-1 tox inactive.
For Cc1ccc(OCCn2c(NC(=O)c3ccco3)nc3ccccc32)cc1 the results were KB-V1 MDR tox inconclusive, MCF10A rerep inconclusive, ELG1 repair inh -22.0%, SW480 rereplic 13.4% and KB-3-1 tox inconclusive.
Screening COc1ccc(CCNC(=S)N2CCC(Cc3ccccc3)CC2)cc1OC returned KB-V1 MDR tox 14.6µM*, MCF10A rerep inconclusive, ELG1 repair inh 9.2µM*, SW480 rereplic -1.7% and KB-3-1 tox inconclusive.
COc1ccc(/C=C\C(=O)c2c(O)ccc3c(C)cc(=O)oc23)cc1 was read as KB-V1 MDR tox inconclusive, MCF10A rerep inconclusive, ELG1 repair inh -15.2%, SW480 rereplic 19.9% and KB-3-1 tox 23.1µM*.
Screening CCCCCN=Cc1c(C)[nH]n(-c2nc3ccccc3s2)c1=O returned KB-V1 MDR tox 2.31µM*, MCF10A rerep 17.8%, ELG1 repair inh inconclusive, SW480 rereplic 11.6% and KB-3-1 tox 2.59µM*.
Screening O=C(Nc1nc(-c2ccc(F)c(F)c2)cs1)c1cnccn1 returned KB-V1 MDR tox inactive, MCF10A rerep 6.4%, ELG1 repair inh 4.1%, SW480 rereplic 0.6% and KB-3-1 tox inactive.
`COC(=O)c1cc(NC(=O)CN(C)C2CCS(=O)(=O)C2)cc(C(=O)OC)c1` (stereo unspecified) gave KB-V1 MDR tox inactive, MCF10A rerep 6.6%, ELG1 repair inh -25.2%, SW480 rereplic -0.5% and KB-3-1 tox inactive.
`Cc1cc(NC(=O)c2cc(-c3ccccc3C)nc3ccccc23)no1` gave KB-V1 MDR tox inactive, MCF10A rerep -1.4%, ELG1 repair inh -19.3%, SW480 rereplic 0.2% and KB-3-1 tox inactive.
`CCC1CCC/C1=N\NC(=O)c1ccccc1Cl` (stereo unspecified) gave KB-V1 MDR tox inactive, MCF10A rerep inconclusive, SW480 rereplic -8.7% and KB-3-1 tox inactive.
For CCOC(=O)N1CCN(Cc2cc(=O)oc3ccc(Cl)cc23)CC1 the results were KB-V1 MDR tox 18.4µM*, MCF10A rerep 6.0%, ELG1 repair inh 4.1%, SW480 rereplic -17.0% and KB-3-1 tox inactive.
For CCOc1c(/C=C(\C#N)C(N)=O)c2ccccc2n1CC the results were KB-V1 MDR tox inconclusive, MCF10A rerep inconclusive, ELG1 repair inh 13µM* and KB-3-1 tox inactive.
`c1ccc(CC2=NCCN2)cc1` gave KB-V1 MDR tox inactive, MCF10A rerep -1.0%, ELG1 repair inh 2.0%, SW480 rereplic -24.0% and KB-3-1 tox inactive.
For C=CCn1c(=N)c(C(=O)NCCCOC)cc2c(=O)n3ccccc3nc21 the results were KB-V1 MDR tox inactive, MCF10A rerep 2.06µM*, ELG1 repair inh -1.5%, SW480 rereplic 1.3µM* and KB-3-1 tox inactive.
Cc1ccsc1CCN1C(=O)N(c2ccccc2)C(=O)C1CC(=O)Nc1ccc(F)cc1 (stereo unspecified) was read as KB-V1 MDR tox inconclusive and KB-3-1 tox 23.1µM*.
Screening CSc1ccc(OC2(C)CCN(Cc3ccc(C(C)C)cc3)C2)cc1 (stereo unspecified) returned KB-V1 MDR tox inactive and KB-3-1 tox inactive.
`COc1ccc(CNC(=O)c2ccc(NC(=O)N3CCSc4ncccc43)cc2)c(OC)c1` gave KB-V1 MDR tox inactive and KB-3-1 tox inactive.
For CC(C)Oc1ccc(S(=O)(=O)N2CCOCC2)cc1NC(=O)CSC(=S)N1CCCC1 the results were KB-V1 MDR tox inconclusive and KB-3-1 tox inactive.
COCCNCCCOc1ccc(C(C)(C)c2ccccc2)cc1 was read as KB-V1 MDR tox inconclusive, MCF10A rerep 20.6µM*, ELG1 repair inh 4.2%, SW480 rereplic 2.0% and KB-3-1 tox inactive.
`COc1ccccc1N1CCN(C(c2cccs2)C(C)NC(=O)c2ccncc2)CC1` (stereo unspecified) gave KB-V1 MDR tox inconclusive, MCF10A rerep 0.0%, ELG1 repair inh 13.6%, SW480 rereplic 0.7% and KB-3-1 tox inactive.
`COc1cccc2cc(C(=O)N3CCc4ccccc4C3)c(=O)oc12` gave KB-V1 MDR tox inactive, MCF10A rerep -0.7%, ELG1 repair inh inconclusive, SW480 rereplic -5.0% and KB-3-1 tox inactive.
Cc1c(Cc2ccccc2)sc(/N=C/c2ccc3ccccc3c2)c1C(N)=O was read as KB-V1 MDR tox 0.92µM*, MCF10A rerep 2.91µM*, ELG1 repair inh inconclusive, SW480 rereplic 1.16µM* and KB-3-1 tox inconclusive.
